# Records with an inconclusive call do not appear. Unmarked numbers belong to inactive results. Active and inactive are the calls of the source. Calls come from the whole dose curve; as a rule, active = well fitted inhibition curve with a large enough effect in the repeat runs; inconclusive = weak or mixed curves; inactive = flat fitted curve, though single readings scatter.
# Test: qHTS assay to identify small molecule HDAC inhibitors (AID 1259364); note: top concentration of the series differs between compounds; nearly all actives have a fitted effect of over 45% in size
# Details: HCT-116 HDAC-Glo I/II luminescence, 2 h; series mostly up to 92.4 µM; activity change, negative = inhibition: at the top concentration
# Text: U.S. Tox21 Program National Center for Advancing Translational Sciences [NCATS] NIH Chemical Genomics Center [NCGC] U.S. Environmental Protection Agency [EPA] National Institutes of Environmental Health Sciences [NIEHS] National Toxicology Program [NTP] U.S. Food and Drug Administration [FDA] Tox21 Assay Overview: Histone deacetylases (HDACs) are a group of epigenetic enzymes that regulate gene expression by histone deacetylation. HDACs are capable of introducing epigenetic modifications and such aberrations contribute to the onset and progression of several human diseases, thus making HDACs a popular therapeutic target. For identifying endogenous class I/II HDAC inhibitors a homogenous, luminogenic HDAC I/II cell based assay was used to measure the relative activity of class I and II HDACs from cells. Wild type HCT-116 cells were used to screen Tox21 libraries for identifying class I/II HDAC inhibitors.
# Tox21 Assay Protocol Summary: HCT-116 cells were dispensed at 1,500 per well in 5uL of culture medium into white solid bottom 1536-well plates (Greiner Bio-One, Monroe, NC) using a Multidrop Combi (Thermo Scientific, Waltham, MA) dispenser. The assay plates were incubated at 37 C and 5% CO2 for an overnight, and then 23nL of compounds dissolved in DMSO and positive control were transferred using a Pintool station (Wako, San Diego, CA). The assay plates were incubated at 37C and 5% CO2 for 2hr. After compound treatment, 4uL of HDAC-Glo reagent (Promega Corporation, Madison, WI) was added to each well of the assay plates using Flying Reagent Dispenser (FRD, Aurora Discovery, San Diego, CA) and incubated the assay plates at room temperature for 30min. The luminescence signal was quantified using a ViewLux plate reader (Perkin Elmer, Shelton, CT).
# % is set by controls: 0 for no effect and ±100 for the full control effect.
Structure (SMILES),"activity change, negative = inhibition",Potency
CN1C(=O)N(C)C(O)C1O (stereo not given),0.21%,
N[C@H]1CN(c2c(F)cc3c(=O)c(C(=O)O)cn(C4C[C@H]4F)c3c2Cl)CC12CC2 (stereo not given in full),-8.16% [at 42.5 µM],
CCCCC/C=C\CCC=O,4.98%,
CCCN1CCCC[C@H]1C(=O)Nc1c(C)cccc1C,0.978% [at 42.5 µM],
NS(=O)(=O)c1cc(C(=O)O)cc(N2CCCC2)c1Oc1ccccc1,-0.763% [at 42.5 µM],
CN1CCN(c2cc3c(cc2F)c(=O)c(C(=O)O)cn3-c2ccc(F)cc2)CC1,2.4% [at 42.5 µM],
COC(=O)C1=C(C)NC(C)=C(C(=O)OC)C1c1ccccc1[N+](=O)[O-],,inactive
CCN1CCC[C@H]1CNC(=O)c1cc(S(N)(=O)=O)ccc1OC,9.37% [at 42.5 µM],
O=c1cc(CO)occ1O,0.0073% [at 42.5 µM],
CC(=O)c1ccccc1O,8.32%,
O=C1OC(=O)C2CCCCC12 (stereo not given),-0.253%,
CCc1ccc(O)c(OC)c1,-1.91%,
O=C1NC(=O)[C@@]2(CCOc3ccc(F)cc32)N1,-2.45% [at 42.5 µM],
CCOC(C)(C)C,-6.51%,
COC(=O)c1cc(C(=O)OC)cc(S(=O)(=O)O)c1,-3.39%,
O=Cc1cccc([N+](=O)[O-])c1,-1.46%,
Nc1c[n+](N2CCOCC2)no1,-4.59% [at 42.5 µM],
CC(=O)Nc1c(I)cc(I)c(C(=O)O)c1I,0.198% [at 42.5 µM],
COc1c(N2C[C@@H]3CCCN[C@@H]3C2)c(F)cc2c(=O)c(C(=O)O)cn(C3CC3)c12,13.1% [at 42.5 µM],
O=C(CCCN1CCC(O)(c2cccc(C(F)(F)F)c2)CC1)c1ccc(F)cc1,6.79% [at 42.5 µM],

Structure (SMILES),"activity change, negative = inhibition",Potency
O=S(O)CO,0.293%,
CC(C(=O)O)c1ccc(CC2CCCC2=O)cc1 (stereo not given),-1.86% [at 42.5 µM],
CCC(C)S (stereo not given),0.148% [at 3.27 µM],
CCC=O,0.27%,
COCCc1ccc(OCC(O)CNC(C)C)cc1 (stereo not given),,inactive
CCCCCSCCCCC,2.99%,
c1cnc(N2CCN(Cc3ccc4c(c3)OCO4)CC2)nc1,-0.331% [at 42.5 µM],
O=C1CC2CC1C1CCCC21 (stereo not given),5.67%,
CCOC(=O)CCC(C)=O,-5.3%,
CN1CC(=O)NC1=N,-1.13% [at 42.5 µM],
CO[C@]12C[C@@H](COC(=O)c3cncc(Br)c3)CN(C)[C@@H]1Cc1cn(C)c3cccc2c13,-3.13% [at 42.5 µM],
COC(=O)CC(C)=O,-0.486%,
NC(CSCC(=O)O)C(=O)O (stereo not given),0.413% [at 42.5 µM],
CCN1CCC[C@H]1CNC(=O)c1c(O)c(Cl)cc(Cl)c1OC,0.36% [at 42.5 µM],
NCCCNCCSP(=O)(O)O,-1.97% [at 8.39 µM],
Nc1cc(=O)[nH]c(N)n1,8.41% [at 42.5 µM],
Cc1c(NC(C)C)c(=O)n(-c2ccccc2)n1C,-2.39% [at 42.5 µM],
OCCCC1CCCCC1,1.36%,
Brc1c(NC2=NCCN2)ccc2nccnc12,4.6% [at 42.5 µM],
CC(C)NCCCC1(C(N)=O)c2ccccc2-c2ccccc21,-2.43% [at 42.5 µM],

# Source: PubChem BioAssay (Tox21)
